Measurements from PubChem BioAssay (NCI).
About 83,000 compounds went through this panel and 20% of them were active in at least one assay; those are over-represented in the sample as a whole.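 Results are percent growth after 48 hours of single-concentration exposure. 100 means growth as in untreated cells, lower positive values show inhibition; negative values down to -100 show cell death.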 The source made the active and inactive calls. The calls were made as follows: active = growth percent below 10; inactive = the rest.

How the values were obtained:
Assay in all cases: NCI-60 one-dose screen, 48 h (100 = growth as untreated, 0 = no growth, -100 = all killed)
Details in all cases: 10 µM unless noted
T-47D breast = system: T-47D breast
BT-549 breast = system: BT-549 breast
SW-620 colon = system: SW-620 colon
MCF7 breast = system: MCF7 breast
HCT-116 colon = system: HCT-116 colon
HCC-2998 colon = system: HCC-2998 colon
KM12 colon = system: KM12 colon
MDA-MB-435 melanoma = system: MDA-MB-435 melanoma

Measured: growth

CCOc1cc2ncc(C#N)c(Nc3ccc(OCc4cccc(F)c4)c(Cl)c3)c2cc1NC(=O)CCCCC1CCSS1 (stereo not drawn)
inactive: T-47D breast 64.4% | BT-549 breast 98.5% | SW-620 colon 99.4% | MCF7 breast 58.8% | HCT-116 colon 75.6% | HCC-2998 colon 105% | KM12 colon 82.8%

CCCCCCN(CCCCCC)C(=N)c1ccnc2ccccc12
inactive: T-47D breast 88.1% | BT-549 breast 73.8% | MDA-MB-435 melanoma 61.8% | SW-620 colon 59.8% | HCT-116 colon 31.2% | KM12 colon 71.1%
active: HCC-2998 colon -59.9%

Cc1cc(C)c2nc3nc(C)cc(C)c3c(N)c2c1
inactive: T-47D breast 37.8% | BT-549 breast 56.1% | SW-620 colon 16.2% | HCT-116 colon 13.9% | HCC-2998 colon 10.7% | KM12 colon 22.3%
active: MCF7 breast 8.2%

CCCOc1ccc2nc(NC(=O)OC)[nH]c2c1
inactive: T-47D breast 89.8% | BT-549 breast 33.4% | SW-620 colon 22.8%
active: MDA-MB-435 melanoma -49.3% | HCT-116 colon 9.34% | HCC-2998 colon -14% | KM12 colon 5.74%

COc1ccc(-n2nc(C)c3c(Nc4ccc(NC(=O)Nc5c(Cl)cccc5Cl)cc4)ncnc32)cc1
inactive: T-47D breast 40% | BT-549 breast 57.9% | SW-620 colon 48.6% | MCF7 breast 58.5% | HCT-116 colon 25% | HCC-2998 colon 51% | KM12 colon 18%

COc1ccc(-c2nc3ccc(-c4nc5ccc(N6CCN(c7ccc(F)cc7)CC6)cc5[nH]4)cc3[nH]2)cc1OC
active: MCF7 breast 9.99%
inactive: T-47D breast 43.8% | BT-549 breast 76.3% | SW-620 colon 46.5% | HCT-116 colon 11.2% | HCC-2998 colon 95.1% | KM12 colon 95%

CC(C)n1c(/C=C/[C@@H](O)C[C@@H](O)CC(=O)O)c(-c2ccc(F)cc2)c2ccccc21
inactive: T-47D breast 72.7% | BT-549 breast 60.6% | MDA-MB-435 melanoma 55.8% | SW-620 colon 72.9% | HCT-116 colon 22.1% | HCC-2998 colon 77.7% | KM12 colon 87.5%

OCC(O)c1nc2ccc3[nH]ncc3c2c2c1CCCC2 (stereo not drawn)
active: BT-549 breast -24.6% | SW-620 colon 3.04% | MCF7 breast 8.02% | KM12 colon 4.4%
inactive: T-47D breast 14% | MDA-MB-435 melanoma 17.4%

CN1CCN=C1c1ccc(NC(=O)c2ccc(C(=O)Nc3ccc(C4=NCCN4C)cc3)cc2)cc1
inactive: T-47D breast 86.7% | BT-549 breast 97.5% | SW-620 colon 102% | MCF7 breast 76.5% | HCT-116 colon 91.1% | HCC-2998 colon 112% | KM12 colon 98.7%

COc1ccc(C2CC(c3ccc(Cl)cc3)=NN2/C=C2\SC(=S)N(NC(=O)Cc3ccccc3Nc3c(Cl)cccc3Cl)C2=O)cc1 (stereo not drawn)
inactive: T-47D breast 49.5% | BT-549 breast 79% | MDA-MB-435 melanoma 89.3% | SW-620 colon 90% | MCF7 breast 74.1% | HCC-2998 colon 90.4% | KM12 colon 85.4%

Cc1ccc(OC(=O)c2ccc(Cl)cc2)cc1
inactive: T-47D breast 103% | BT-549 breast 100% | SW-620 colon 87.3% | MCF7 breast 102% | HCT-116 colon 57.9% | HCC-2998 colon 95.3% | KM12 colon 104%

O=C1CC[C@H](c2ccc(O)c3c2C(=O)[C@@H]2O[C@@H]2C3=O)c2cccc(O)c21
inactive: BT-549 breast 86.8% | HCC-2998 colon 101% | KM12 colon 85.1%
active: T-47D breast -26.1% | SW-620 colon -41.3% | MCF7 breast -31.5% | HCT-116 colon 5.4%

CCCOc1cc2ccccc2cc1C(=O)Nc1nc(NC)c2c(ccc3nccc32)[nH]1
active: T-47D breast -52.5% | BT-549 breast -27.4% | SW-620 colon -75% | MCF7 breast -61.9% | HCT-116 colon -72.3% | HCC-2998 colon -70.5% | KM12 colon -72.2%

CC(=O)c1cc2c(N)c(C(=O)Nc3cccc(F)c3C)sc2nc1C
inactive: T-47D breast 80.6% | BT-549 breast 80.9% | SW-620 colon 85.9% | MCF7 breast 78.9% | HCT-116 colon 92.3% | HCC-2998 colon 85% | KM12 colon 87.1%

CC[C@@H](C(=O)[C@@H](C)[C@@H](O)[C@H](C)[C@@H]1O[C@@H]([C@@H](CC)C(=O)O)CC[C@@H]1C)[C@H]1OC2(C=C[C@@H](O)[C@]3(CC[C@@](C)([C@H]4CC[C@](O)(CC)[C@H](C)O4)O3)O2)[C@H](C)C[C@@H]1C (stereo partly drawn)
inactive: T-47D breast 27.2% | SW-620 colon 16.2% | HCC-2998 colon 10.7% | KM12 colon 12.2%
active: BT-549 breast -12.3% | MDA-MB-435 melanoma -76.2%

Nc1nc2ccc3[nH]ncc3c2c2c1CCCC2
active: BT-549 breast -9.88% | SW-620 colon 1.68% | MCF7 breast 7.3% | HCT-116 colon 1.33% | HCC-2998 colon 9.63% | KM12 colon -1.31%
inactive: T-47D breast 11%

O=C(N=Nc1c(O)[nH]c2ccccc12)c1cc(-c2ccccc2)on1
inactive: T-47D breast 97.6% | BT-549 breast 109% | MDA-MB-435 melanoma 110% | SW-620 colon 97.8% | MCF7 breast 87.9% | HCC-2998 colon 111% | KM12 colon 101%

O=C1c2cc3c(cc2-c2c1c1ccc(F)cc1c(=O)n2C[C@H](O)[C@H](O)[C@H](O)CO)OCO3
active: T-47D breast -14.8% | BT-549 breast -11.3% | MDA-MB-435 melanoma -75.6% | SW-620 colon 1.12% | MCF7 breast 0.35% | KM12 colon 3.9%

COc1cc2c(cc1O)CC[C@@H]1[C@@H]2CC[C@]2(C)[C@@H](OCCN(C)C)CC[C@@H]12
active: MDA-MB-435 melanoma -56.8%
inactive: T-47D breast 58.3% | BT-549 breast 43.5% | SW-620 colon 13.1% | MCF7 breast 37.1% | KM12 colon 24.2%

COc1ccc(C(=O)COc2cccc(/C=C3\CSc4ccccc4C3=O)c2)cc1
inactive: T-47D breast 69.7%
active: BT-549 breast -74.8% | MDA-MB-435 melanoma -21.1% | SW-620 colon -96.9% | MCF7 breast -79.8% | KM12 colon -77.3%

CCCSc1ccc2nc(NC(=O)OC)[nH]c2c1
active: MDA-MB-435 melanoma -51% | HCC-2998 colon -4.45%
inactive: T-47D breast 57.4% | BT-549 breast 45.5% | SW-620 colon 24% | HCT-116 colon 15.5% | KM12 colon 14%

N#CN1CC[C@H](C(=O)Nc2cc3cc(C(N)=O)ccc3cn2)C1
active: T-47D breast -21.6% | BT-549 breast -5.54% | SW-620 colon 6.39% | MCF7 breast 6.05% | HCT-116 colon 1.69% | HCC-2998 colon -1.56% | KM12 colon 1.65%

CC[C@@H]1O[C@H](O[C@@H](c2cnc[nH]2)[C@H](NC(=O)c2nc([C@H](CC(N)=O)NC[C@@H](N)C(N)=O)nc(N)c2C)C(=O)N[C@H](C)[C@H](O)[C@H](C)C(=O)N[C@@H](C(=O)NCCc2nc(-c3nc(C(=O)NCCCCN=C(N)N)cs3)cs2)[C@@H](C)O)[C@H](O[C@@H]2O[C@H](CO)[C@H](O)[C@H](OC(N)=O)[C@@H]2O)[C@H](C)[C@@H]1C
inactive: T-47D breast 57.4% | BT-549 breast 78.3% | MDA-MB-435 melanoma 81.9% | SW-620 colon 68.1% | HCT-116 colon 37% | HCC-2998 colon 69.7% | KM12 colon 57.9%

c1ccc(Cn2cc(-c3nc4ccccc4s3)c3cccnc32)cc1
inactive: T-47D breast 94% | BT-549 breast 106% | MDA-MB-435 melanoma 104% | SW-620 colon 105% | MCF7 breast 75.4% | HCC-2998 colon 107% | KM12 colon 92.6%

CN(C)C(=S)N=Nc1c(O)[nH]c2ccccc12
active: HCT-116 colon 3.73%
inactive: T-47D breast 25% | BT-549 breast 30.7% | SW-620 colon 30.2% | MCF7 breast 17.8% | HCC-2998 colon 23.9% | KM12 colon 25.9%

CCOc1ccc(-n2nc(C(=O)Nc3ccccc3)nc2-c2cc(OC)c(OC)c(OC)c2)cc1
active: MDA-MB-435 melanoma 0.193%
inactive: T-47D breast 39.4% | BT-549 breast 60.9% | SW-620 colon 36.2% | MCF7 breast 37% | KM12 colon 27.5%

CCCCCCCCCCCCC[N+](C)(C)Cc1ccccc1
active: BT-549 breast -72.9% | MDA-MB-435 melanoma -73.6% | SW-620 colon -37.6% | HCT-116 colon -89.9% | HCC-2998 colon -80.5% | KM12 colon -93.6%
inactive: T-47D breast 15.1%
